Test results reported in PubChem BioAssay (NCATS).
Inconclusive results are not listed.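 How the source made its calls, unless noted: active means compounds whose dose series gives a full or clear partial fitted curve of increased nuclear translocation; inconclusive means weak partial curve or effect only at the top dose; inactive means no dose-dependent translocation response.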

Test system: not listed separately
Assay: Stat Signaling Pathway (AID 446; active means well fitted curve in either direction with a large enough effect, not every such curve was filed as active;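 further: ME-180 cervical cancer cells given 40 pM IL-6 alongside compound; SIE-controlled beta-lactamase reporter measured as 460/530 nm FRET emission ratio; on the % scale 0 is the no-effect control and ±100 the full control effect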)
Conditions: ME-180 SIE beta-lactamase reporter, IL-6 stimulated, 5 h; at 17.2 µM (top of the series) unless noted
Summary of the method: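 ME-180 cells carrying a SIE-driven beta-lactamase reporter are stimulated with 40 pM IL-6 for 5 h at 37C in the presence of compound. The 460/530 nm FRET substrate ratio is read after 2.5 h at RT. Data are normalised to 300 pM IL-6 and to 125 nM JAK inhibitor controls.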

activity, negative = inhibition, inactive:
COc1ccc(-c2nnc3sc(COc4ccccc4)nn23)cc1 -8.06%, CCOc1ccc(S(=O)(=O)N(C)C)cc1-c1nc2c(C(C)(C)C)nn(C)c2c(=O)[nH]1 -17.2%, Cc1cn2c(-c3ccncc3)nnc2s1 -2.66%, COc1ccccc1N1CCN(CCOc2c(OC)cccc2OC)CC1 2.04%, COc1ccc(/C(O)=C2\C(=O)C(=O)N(CCN3CCOCC3)C2c2ccccc2OC)cc1 (stereo not given) -2.59%, CCOC(=O)c1[nH]c2ccc(OC)cc2c1NC(=O)CCN1CCCC(C)C1 (stereo not given) 3.31%, N#CC1(c2ccccc2)CCC(=NO)CC1 (stereo not given) 11.5%, COCCOC(=O)C1=C(C)OC(N)=C(C#N)C1c1ccco1 (stereo not given) -4.05%, N#CC1(P(=O)(c2ccccc2)c2ccccc2)CC1 1.75%, COc1ccc(C(=O)Nc2nc(N)n(-c3ccccc3)n2)cc1OC 1.75%, CCCCOc1ccccc1P(=O)(O)CP(=O)(c1ccccc1)c1ccccc1 -14.9%, Clc1ccc2[nH]c3c(NCCCN4CCOCC4)ncnc3c2c1 -2.1%, c1nc(NC2CCCCC2)c2[nH]cnc2n1 -29.4%, CCOC(=O)CC(=O)CSc1[nH]c(=O)cc(C)c1C#N 13.5%, CCOC(=O)c1c(C)oc2ccc(OCC(=O)C(C)(C)C)cc12 -10.1%, Cc1cc(C)cc(CC2CC(=O)N(c3cc(C)on3)C2=O)c1 (stereo not given) -12.9%, CC(C)Nc1nc(NC(C)C)nc(N(C)n2cnnc2)n1 4.66%, Cn1c(N)c(C#N)c(C#N)c1-c1ccccc1 -8.46%, c1ccc(-c2nnc(OCCN3CCOCC3)c3ccccc23)cc1 5.26%, c1coc(CNc2ncnc3ccccc23)c1 -18.3%, O=C(CCN1CCCCC1)Nc1cccc(Cl)c1 -0.895%, CCOC(=O)NC(Nc1sc2c(c1C(N)=O)CCCC2)(C(=O)OCC)C(F)(F)F (stereo not given) -7.59%, COc1cccc(C2CC(c3ccccc3Cl)n3nc(N)nc3N2)c1 (stereo not given) -3.07%, COc1ccc(C=NCCCN2CCOCC2)cc1 -3.86%, C=CCc1c(C)c(C#N)c2nc3ccccc3n2c1N1CCN(C)CC1 3.98%, Cc1ccc(-n2ncc3c(NCCCN4CCCC4=O)ncnc32)c(C)c1 9.31%, O=C(O)CC(C(=O)OCCOc1ccccc1)N1CCOCC1 (stereo not given) -1.47%, O=C(CCC1CCCC1)N1CCC(N2CCN(c3ccccc3)CC2)CC1 9.85%, c1coc(-c2nnc3sc(C4CCCCC4)nn23)c1 6.55%, CCOc1cccc(-c2nnc3sc(-c4ccco4)nn23)c1 -18.8%, CCC(NC(=O)Nn1cnnc1)(C(F)(F)F)C(F)(F)F 5.97%, CCOC(=O)c1n[nH]c2ccccc12 -6.98%, O=C(C(c1ccccc1)N1CCOCC1)N1CCOCC1 (stereo not given) 13.8%, CCOC(=O)c1sc(-n2[nH]c(C)cc2=O)nc1C 1.64%, COc1ccc(C2C=C(c3ccc(Cl)cc3)Nc3nc(NC(C)=O)nn32)cc1 (stereo not given) -9.52%, CCCOc1ccc(/C(O)=C2/C(=O)C(=O)N(CCCN3CCOCC3)C2c2ccncc2)cc1 (stereo not given) 5.77%, Cn1c(CSc2ncn[nH]2)nc2ccccc21 20.6%, CCN(CC)CCOC(=O)C1(c2ccc(OC)c(OC)c2)CCCC1 11%, CCOC(=O)c1ccc(CC2S/C(=C(\C#N)C(C)=O)NC2=O)cc1 (stereo not given) -21.4%, C=CCn1c(C2CC(=O)N(c3ccc(C)cc3)C2)nc2ccccc21 (stereo not given) 5.25%

Target: Glucocorticoid receptor (Homo sapiens) (UniProt P04150)
Assay: GR-GFP Redistribution (AID 450); further: potency means the concentration at half of the fitted maximal effect
Conditions: U2OS GR-GFP nuclear translocation, laser cytometry, 2 h; series mostly up to 20.6 µM

Glucocorticoid receptor (Homo sapiens), sequence (P04150 whole entry, looked up): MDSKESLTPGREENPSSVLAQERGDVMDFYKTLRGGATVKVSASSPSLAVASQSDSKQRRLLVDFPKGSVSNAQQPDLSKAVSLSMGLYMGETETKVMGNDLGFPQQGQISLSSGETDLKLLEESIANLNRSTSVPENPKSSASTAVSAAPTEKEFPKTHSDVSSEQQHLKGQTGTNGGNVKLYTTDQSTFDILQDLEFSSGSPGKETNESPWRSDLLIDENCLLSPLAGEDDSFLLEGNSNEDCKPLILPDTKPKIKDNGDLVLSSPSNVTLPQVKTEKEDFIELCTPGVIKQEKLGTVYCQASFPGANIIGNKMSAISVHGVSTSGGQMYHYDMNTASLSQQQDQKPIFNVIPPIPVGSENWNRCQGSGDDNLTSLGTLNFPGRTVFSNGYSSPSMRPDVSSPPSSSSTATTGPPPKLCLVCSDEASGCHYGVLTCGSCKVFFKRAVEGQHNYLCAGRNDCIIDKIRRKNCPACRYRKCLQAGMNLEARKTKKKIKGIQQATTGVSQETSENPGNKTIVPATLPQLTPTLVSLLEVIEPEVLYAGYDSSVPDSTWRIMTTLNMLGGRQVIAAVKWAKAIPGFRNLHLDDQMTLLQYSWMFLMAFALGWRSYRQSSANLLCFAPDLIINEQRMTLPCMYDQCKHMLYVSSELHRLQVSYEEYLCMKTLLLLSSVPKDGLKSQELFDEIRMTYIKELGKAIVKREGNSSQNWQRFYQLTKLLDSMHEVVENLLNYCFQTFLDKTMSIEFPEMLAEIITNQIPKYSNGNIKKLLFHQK

Potency, inactive:
COc1ccc(-c2nnc3sc(COc4ccccc4)nn23)cc1 > 20.6 µM, CCOc1ccc(S(=O)(=O)N(C)C)cc1-c1nc2c(C(C)(C)C)nn(C)c2c(=O)[nH]1 > 20.6 µM, Cc1cn2c(-c3ccncc3)nnc2s1 > 20.6 µM, COc1ccccc1N1CCN(CCOc2c(OC)cccc2OC)CC1 > 20.6 µM, COc1ccc(/C(O)=C2\C(=O)C(=O)N(CCN3CCOCC3)C2c2ccccc2OC)cc1 (stereo not given) > 20.6 µM, CCOC(=O)c1[nH]c2ccc(OC)cc2c1NC(=O)CCN1CCCC(C)C1 (stereo not given) > 20.6 µM, N#CC1(c2ccccc2)CCC(=NO)CC1 (stereo not given) > 20.6 µM, COCCOC(=O)C1=C(C)OC(N)=C(C#N)C1c1ccco1 (stereo not given) > 20.6 µM, N#CC1(P(=O)(c2ccccc2)c2ccccc2)CC1 > 20.6 µM, COc1ccc(C(=O)Nc2nc(N)n(-c3ccccc3)n2)cc1OC > 20.6 µM, CCCCOc1ccccc1P(=O)(O)CP(=O)(c1ccccc1)c1ccccc1 > 20.6 µM, Clc1ccc2[nH]c3c(NCCCN4CCOCC4)ncnc3c2c1 > 20.6 µM, c1nc(NC2CCCCC2)c2[nH]cnc2n1 > 20.6 µM, CCOC(=O)CC(=O)CSc1[nH]c(=O)cc(C)c1C#N > 20.6 µM, CCOC(=O)c1c(C)oc2ccc(OCC(=O)C(C)(C)C)cc12 > 20.6 µM, Cc1cc(C)cc(CC2CC(=O)N(c3cc(C)on3)C2=O)c1 (stereo not given) > 20.6 µM, CC(C)Nc1nc(NC(C)C)nc(N(C)n2cnnc2)n1 > 20.6 µM, Cn1c(N)c(C#N)c(C#N)c1-c1ccccc1 > 20.6 µM, c1ccc(-c2nnc(OCCN3CCOCC3)c3ccccc23)cc1 > 20.6 µM, c1coc(CNc2ncnc3ccccc23)c1 > 20.6 µM, O=C(CCN1CCCCC1)Nc1cccc(Cl)c1 > 20.6 µM, CCOC(=O)NC(Nc1sc2c(c1C(N)=O)CCCC2)(C(=O)OCC)C(F)(F)F (stereo not given) > 20.6 µM, COc1cccc(C2CC(c3ccccc3Cl)n3nc(N)nc3N2)c1 (stereo not given) > 20.6 µM, COc1ccc(C=NCCCN2CCOCC2)cc1 > 20.6 µM, C=CCc1c(C)c(C#N)c2nc3ccccc3n2c1N1CCN(C)CC1 > 20.6 µM, Cc1ccc(-n2ncc3c(NCCCN4CCCC4=O)ncnc32)c(C)c1 > 20.6 µM, O=C(O)CC(C(=O)OCCOc1ccccc1)N1CCOCC1 (stereo not given) > 20.6 µM, O=C(CCC1CCCC1)N1CCC(N2CCN(c3ccccc3)CC2)CC1 > 20.6 µM, c1coc(-c2nnc3sc(C4CCCCC4)nn23)c1 > 20.6 µM, CCOc1cccc(-c2nnc3sc(-c4ccco4)nn23)c1 > 20.6 µM, CCC(NC(=O)Nn1cnnc1)(C(F)(F)F)C(F)(F)F > 20.6 µM, CCOC(=O)c1n[nH]c2ccccc12 > 20.6 µM, O=C(C(c1ccccc1)N1CCOCC1)N1CCOCC1 (stereo not given) > 20.6 µM, CCOC(=O)c1sc(-n2[nH]c(C)cc2=O)nc1C > 20.6 µM, COc1ccc(C2C=C(c3ccc(Cl)cc3)Nc3nc(NC(C)=O)nn32)cc1 (stereo not given) > 20.6 µM, CCCOc1ccc(/C(O)=C2/C(=O)C(=O)N(CCCN3CCOCC3)C2c2ccncc2)cc1 (stereo not given) > 20.6 µM, Cn1c(CSc2ncn[nH]2)nc2ccccc21 > 20.6 µM, CCN(CC)CCOC(=O)C1(c2ccc(OC)c(OC)c2)CCCC1 > 20.6 µM, CCOC(=O)c1ccc(CC2S/C(=C(\C#N)C(C)=O)NC2=O)cc1 (stereo not given) > 20.6 µM, C=CCn1c(C2CC(=O)N(c3ccc(C)cc3)C2)nc2ccccc21 (stereo not given) > 20.6 µM
